This is part of a sample that, as a whole, favours compounds with a hit. Of some 79,000 tested, about 15% had one in any assay. Unmarked numbers belong to inactive results. Cut-off read from the data, not from the text of the source: active = growth inhibition above about 70%; inactive = the rest.

The test can be described thus: NCI Yeast Anticancer Drug Screen. Data for the rad50 strain (AID 155).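 Note: 0% = growth of vehicle-only cultures of the same strain.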 The note with it: S. cerevisiae rad50 strain growth inhibition; at 50.0 µM; stronger effect = higher value. The essentials: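 Relative growth inhibition (compound vs vehicle) was measured in yeast with a defined repair-gene alteration.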
Turning to `O=[N+]([O-])c1ccc(C[N+]23CCN(CC2)CC3)cc1`, the growth inhibition was 5.9%.
As for `CNC(=O)Oc1cc(C)cc(C(C)C)c1`, the figure is 14.3%; as for `COc1ccc(-n2c(=S)[nH]c3ccccc3c2=O)cc1`, -10.5%; as for `CC1NCCc2cc(O)c(O)cc21` (configuration not stated), 4.35%.
As for `Cc1ccc(-c2cc(Cl)c3cc(S(=O)(=O)F)ccc3n2)cc1`, the figure is -4%; as for `CN1CCN(c2ccc(Cl)cc2)CC1`, -5.85%; as for `O=c1c2ccccc2[nH]c(=S)n1-c1cccc(Cl)c1`, 44.2%.
As for `O=C(CBr)OCCCS(=O)(=O)O`, the figure is -24.9%; as for `C1CC[N-]CC1.CN(C)P(=O)(N(C)C)N(C)C.OO.OO.[O]=[Mo]`, 11.3%; as for `CSC(=S)NNC(=O)c1cccc(S(=O)(=O)F)c1`, -2.95%.
On to `Clc1cccc(NC2=NCCS2)c1`, for which the growth inhibition is -7.35%.
As for `O=c1oc2ccccc2c(O)c1C(c1ccc2c(c1)OCO2)c1c(O)c2ccccc2oc1=O`, the figure is -5.8%; as for `COc1ccc(S(=O)(=O)F)cc1NC(=O)c1ccc2ccccc2c1O`, 6.4%; as for `O=C(CCN1CC=C(c2ccccc2)CC1)NCc1ccccc1`, 5%.
The same measure for `CCOC(=O)c1ccc2nc(-c3ccc(S(=O)(=O)F)cc3)cc(Cl)c2c1`: 12%; for `O=C(CBr)OCS(=O)(=O)O`: -15.2%; for `C[N+]1([O-])C2CCC1CC(OC(=O)C(O)c1ccccc1)C2` (configuration not stated): 1.45%.
As for `O=C(/C=C/c1ccccc1)NCCc1cnc[nH]1`, the figure is 0.65%.
`NC(=NC1CCCCCCCCCCC1)N[N+](=O)[O-]`: the growth inhibition was 36.1%.
As for `C/C=C1\CN2CCC1CC2C(O)c1ccnc2ccc(O)cc12` (configuration not stated), the figure is -3.6%.
As for `c1ccc2c(c1)O[As](O[As]1Oc3ccccc3O1)O2`, the figure is -4.2%.
As for `CNCCc1ccc(O)c(O)c1`, the figure is -1.6%; as for `CC1C2C=CC1C(c1c3ccc(=O)cc-3oc3cc(O)ccc13)C2C(=O)O` (configuration not stated), -4.85%.
Regarding `O=c1c2ccc(Cl)cc2[nH]c(=S)n1-c1ccc(Cl)cc1`, the growth inhibition was 10.1%.
The same measure for `Cc1cccc(-c2cc(Cl)c3cc(S(=O)(=O)F)ccc3n2)c1`: -1.1%.
For the molecule `NC(=O)NNc1ccc([N+](=O)[O-])cc1[N+](=O)[O-]`, the growth inhibition was 12.1%.
As for `CCCOP(=O)(CCl)OCCC`, the figure is -7.8%; as for `CN1C2c3ccccc3C3C4c5ccccc5C(C31)C(C2[N+](=O)[O-])N4C` (configuration not stated), -12.8%; as for `CC(Cc1ccccc1)N(C)CC1C(=O)C2CCC1C2` (configuration not stated), 10.5%.
Consider `COc1ccc(CC[N+](C)(C)C)cc1`, for which the growth inhibition is -3.85%.
As for `COc1ccc(C(=O)OC2CC3CCC(C2)N3)cc1OC` (configuration not stated), the figure is 7.25%.
As for `O=C1C(Cl)=C(Cl)C1(Cl)Cl`, the growth inhibition was -3.5%.
Turning to `Cc1ccc(-n2c(=S)[nH]c3ccccc3c2=O)cc1F`, the growth inhibition is -23.9%.
With `COc1cccc(N=C(N)N[N+](=O)[O-])c1`, the growth inhibition is -13.2%.
As for `Cc1ccc(-n2c(=S)[nH]c3ccccc3c2=O)cc1`, the figure is -8.7%; as for `COc1ccccc1NC1=NCCS1`, 20.9%; as for `Brc1ccc(C[N+]23CCN(CC2)CC3)cc1`, -14.2%.
